The entries come from a sample that favours hits as a whole.
nsP2pro primary – Primary qHTS for inhibitors of NSP2Pro chikungunya virus (CHIKV) | FRET peptide cleavage, nsP2pro, fluorescence 1 h | 31,000 tested, 1.1% active | Polyprotein P1234 (Chikungunya virus (strain S27-African prototype)), Q8JUX6 | Potency, µM (series often up to 24.9 µM), inactives show top-dose activity change, negative = inhibition, usual class: inhibitors; calls by dose curve; further: nearly all actives have a fitted effect of over 60% in size
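FRET cleavage of 2.5 uM peptide 2 by 150 nM CHIKV protease domain at pH 8.0 (Tris, Tween 20). Compounds at 7 concentrations (up to 25 uM) preincubated 15 min. Fluorescence read after 1 h at room temperature.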
Active calls of the source: *; i = inactive; ! = repeats disagree; [ ] = remark or other dose. On the % scale 0 is the no-effect control and ±100 the full control effect; potency means the concentration at half of the fitted maximal effect.

SMILES | nsP2pro primary
NCCc1noc(-c2ccccc2)n1 | -11%
CCc1ccc(NS(=O)(=O)c2[nH]ncc2C(=O)OC)cc1 | 10µM*
CC1(C)C=Cc2c(ccc3c2[N+]([O-])=C2C3(O)CC34NC(=O)C5(CCCN5C3=O)CC4C2(C)C)O1 (centres undefined) | -22%[10 µM]
OCCN1C[C@H](O)[C@@H](O)[C@H](O)[C@H]1CO | -8%
Cc1ccc(S(=O)(=O)Nc2cnccc2C(=O)Nc2nc(-c3ccc(C)c(C)c3)cs2)cc1 | i
C/C=C/C=C/C=C/C(=O)O[C@@H]1C=C2COC(=O)[C@]2(O)[C@@]2(C)CCCC(C)(C)[C@H]12 | 1%[10 µM]
Cc1cc(C)nc(NC(=S)N2CCN(c3ccc(Cl)cc3[N+](=O)[O-])CC2)c1 | -5%
Cc1noc(-c2ccc(-c3noc(-c4ccc([N+](=O)[O-])c(C)c4)n3)cc2)n1 | -14%
COCCCNC(=O)c1cc(C)nc2onc(C3CCCNC3)c12 (centres undefined) | -25%
CC1=CC2OC3[C@H](O)C[C@@](C)([C@]34CO4)[C@@]2(CO)[C@H](O)C1=O (some centres undefined) | 0.31µM*
[2H]C([2H])([2H])NC(=O)c1nnc(NC(=O)C2CC2)cc1Nc1cccc(-c2ncn(C)n2)c1OC | 1%
Cc1ccc(NC(=O)Nc2ccc3c(c2)N(C)C(=O)c2ccccc2S3)c(C)c1 | -8%
CCOc1ccc(CCNC(=O)c2cc3ccccc3n2Cc2ccccn2)cc1OCC | 7.9µM*
O=C(O)Cn1nnc(-c2ccc(CN(CCCCOc3ccc(CN4CCCC4)cc3)CCc3ccccc3)cc2)n1 | 12%
C=CCOc1c(OC)ccc2c1CN(Cc1ccccc1)C(=O)CCN2CC(O)COc1ccc(OC)cc1 (centres undefined) | i
CC(=O)c1ccc(N2CCN(c3ccc(NC(=O)c4ccc(F)cc4)cc3C(=O)O)CC2)cc1 | 36%
CC1CCc2c(sc(NC(=O)COc3ccccc3)c2C(=O)Nc2ccccc2Cl)C1 (centres undefined) | -3%
CN(C)c1cc(NC(=O)CNC(C)(C)C)c(O)c2c1C[C@H]1C[C@H]3[C@H](N(C)C)C(=O)C(C(N)=O)=C(O)[C@]3(O)C(=O)C1=C2O | 130%
Cc1ccc(CNc2ncnc3ccc(-c4oc(-c5ccccc5)nc4C)cc23)o1 | i
COc1cccc(C(=O)N2CCC(N3C(=O)c4c(c(C)nn4-c4ccccc4)C3C3CC3)C2)c1 (centres undefined) | i
O=C(O)Cc1cccn1-c1ccc(Cl)cc1 | 4.5µM*
Cc1ccc(CNc2ncnc3ccc(-c4ccc(C(=O)N(C)C)o4)cc23)o1 | i
COc1ccc(-n2c(-c3ccccc3F)nc3c(cnn3-c3ccc(C)cc3)c2=O)cc1 | 11µM*
CC(Cc1ccccc1)C(=O)Nc1ccc(Cl)cc1C(=O)O (centres undefined) | i
CC(C)c1nn2c(=O)cc(COC(=O)c3ccco3)nc2s1 | 13µM*
SMILES | nsP2pro primary
COc1ccc(F)cc1-c1nc2ccc(-c3ccc(OC)c(OC)c3OC)cc2o1 | 0%
Cc1nc(C2CC23CCN(S(=O)(=O)c2cccc(F)c2)CC3)no1 (centres undefined) | -5%
COC(=O)N1CCCCC12Cc1ccccc1NC2=O (centres undefined) | -4%[39.2 µM]
Cc1ccc(CNc2nc(-c3ccccc3C(F)(F)F)nc3ccccc23)cc1 | -5%
CC(=O)N[C@H]1C[C@@H](c2cc(C)c(C)cc2C)O[C@@H](C(C)(C)C)C1 | -2%
Cc1ccc(-c2ccc(=O)n(CC(=O)N(C)C(C)c3ccco3)n2)cc1 (centres undefined) | -14%
C[C@@H]1C(=O)OC[C@H]2C(C(=O)O)=C[C@@H]3CC(C)(C)C[C@]312 | 34%
C#CCOc1ccc(-c2nnc3n2N=C(c2ccc(OC)c(OCC(C)=O)c2)CS3)cc1 | -4%
NC(=O)c1ccc(Cc2c(-c3cccc(-c4ccccc4)c3)[nH]n(-c3nc(C(=O)O)cs3)c2=O)cc1 | i
Cc1ccccc1CNC[C@H]1Cn2c(-c3ccccc3)cnc2CO1 | i
COC(=O)C[C@H]1C(C)(C)[C@H](OC(=O)c2ccccc2)C2CC3=C4CC(=O)O[C@@H](c5ccoc5)[C@]4(C)CCC3[C@@]1(C)C2=O (some centres undefined) | -18%[10 µM]
Oc1cc(NCc2ccc(Cl)cc2)cc2cccnc12 | 3%
Cc1cc(-c2cc(O)ccc2Cl)cc2nnc(Nc3ccc(OCCN4CCCC4)cc3)nc12 | 52%
CCC1CCCN(C(=O)CC(c2ccc3c(c2)OCO3)c2c(O)cc(OC)cc2OC)C1 (centres undefined) | i
FC(F)(F)c1ccccc1-c1nc(NCc2ccc(-c3cccnc3)cc2)c2ccccc2n1 | i
C=C(C)C(=O)OC1C(OC(C)=O)/C(C=O)=C\CC/C(CO)=C/C2OC(=O)C(=C)C21 (centres undefined) | 1.4µM*
COc1ccc(NC(=O)c2nc(S(=O)(=O)Cc3ccc(C)cc3)ncc2Cl)cc1 | -30%
COc1ccc(CC(=O)N2CCC(c3n[nH]c(=O)n3Cc3ccc(F)cc3)CC2)cc1 | i
CN1CC2(CCN(Cc3ccc(-c4ccc(Cl)cc4)o3)C2)OC1=O (centres undefined) | 13µM*
Cc1ccc(OCCn2c(CCN[S+](=O)([O-])C3CCCCC3)nc3ccccc32)cc1 | -8%
CCSc1ncc(Cl)c(C(=O)N(Cc2ccccc2)Cc2ccco2)n1 | -17%
Cc1nccn1CC1CCc2c(c3ccccc3n2C)C1=O (centres undefined) | 61%
Cc1cc(C)nc(NC(=S)N2CCN(c3ccc4cnccc4c3)CC2)c1 | -2%
Cc1ccnc(NC(=S)N2CCN(c3ncc(C(F)(F)F)cc3Cl)CC2)c1 | -3%
O=C1Nc2ccccc2CN(CC2CCCC2)C12CCNC2 (centres undefined) | 13µM*
SMILES | nsP2pro primary
Cc1cc(C)n2ncc(C(=O)NC3CCC(C(C)(C)C)CC3)c2n1 (centres undefined) | -5%
CCCN1CC2ON=C(C(=O)O)C2C1 (centres undefined) | 13µM*
O=C1CCCC2=C1C(c1[nH]ncc1Cl)N=C(Nc1nc3cc([S+](=O)([O-])N4CCOCC4)ccc3o1)N2 (centres undefined) | -20%
O=C(O)C1=NOC2CN(Cc3cscn3)CC12 (centres undefined) | -12%[39.2 µM]
Cc1nc2c(NC3CCN(C(=O)c4cnccn4)CC3)cccn2n1 | 11µM*
COc1nccc(-c2nc(Nc3ccc(F)c(F)c3)c3ccccc3n2)c1OC | i
CN(C)Cc1nnc(C2CC(NC(=O)c3cc(-c4cccn4C)n[nH]3)C2)n1C (centres undefined) | 0.5µM*
O=C(O)CNC(=O)c1c(=O)cc(CCc2ccccc2)n2[nH]cnc12 | 52%

From PubChem
